# In PubChem BioAssay (NCATS):
# Inconclusive results are not listed. Calls of active or inactive are those of the source. Calls come from the whole dose curve; as a rule, active = well fitted inhibition curve with a large enough effect; inconclusive = small, poorly fitted or top-dose-only effect; inactive = no such curve, though single readings can be large or run the other way.
# Experiment: P-glycoprotein substrates identified in KB-3-1 adenocarcinoma cell line, qHTS therapeutic library screen (AID 1346986); note: nearly all actives have a fitted effect of over 60% in size
# Details: KB-3-1 parental cells viability, CellTiter-Glo, 72 h; series mostly up to 44.5 µM; activity change, negative = cytotoxicity: at the top concentration
# Procedure, shortened: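 Viability read by CellTiter-Glo after 72 h compound exposure in dose-response of KB-3-1 and KB-8-5-11 (P-gp-high) cells. Hits needed AC50 < 10 uM, >50% maximum response and curve class -1.1 to -2.4. Cherry-picks retested ± tariquidar, including pcDNA/MDR-19 HEK-293 pair.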
row,SMILES,outcome
1,CC1=CC(=O)C2C(C)(C)CC(O)CC2(C)C1CO (stereo not drawn),inactive
2,CC(=O)OC[C@@]12[C@@H](OC(C)=O)C[C@@H](C)[C@](C)([C@@H]3C[C@H]4C=CO[C@H]4O3)[C@H]1CCC[C@]21CO1,inactive [at 17.4 µM]
3,CC1CC(O)CC(C)(C)C1(O)CCO (stereo not drawn),inactive [at 93.4 µM]
4,CC(=O)Oc1cc2c(s1)CCN([C@H](C(=O)C1CC1)c1ccccc1F)C2,inactive
5,CC1(C)CCCC2(C)C(CO)C3CCC2C31 (stereo not drawn),inactive
6,CC1CCC2(O1)C(C)(C)CC(O[C@@H]1O[C@H](CO[C@@H]3OC[C@](O)(CO)[C@H]3O)[C@@H](O)[C@H](O)[C@H]1O)CC2(C)O (stereo partly drawn),inactive [at 17.4 µM]
7,NCCCC[C@H](NC(=O)[C@@H]1Cc2ccccc2CN1C(=O)CCC(=O)c1ccccc1)C(=O)NCC(c1ccccc1)c1ccccc1,inactive
8,COc1cc(-c2cccc(O)c2)cc2c1OCO2,inactive
9,C=C1CC[C@H]2[C@@H](/C=C(\C)C(=O)[C@@]3(OC(C)=O)C[C@H](C)[C@H](OC(C)=O)[C@@H]3[C@H]1OC(C)=O)C2(C)C,inactive [at 17.4 µM]
10,CC1CCC2(C(=O)OC3OC(CO)C(O)C(O)C3O)CCC3(C(=O)O)C(=CCC4C5(C)CCC(OC6OC(C)C(O)C(O)C6O)C(C)(C)C5CCC43C)C2C1C (stereo not drawn),inactive [at 17.4 µM]
11,CC(C)C1=CC2=CCC3[C@](C)(CCC[C@@]3(C)C(=O)O)C2CC1O (stereo partly drawn),inactive
12,COc1cc([C@H]2OC[C@]3(OC(C)=O)[C@@H](c4ccc(O[C@@H]5O[C@H](CO)[C@@H](O)[C@H](O)[C@H]5O)c(OC)c4)OC[C@H]23)ccc1O,inactive [at 17.4 µM]
13,COC1CC(=O)CCC(C)OC(=O)CC1O (stereo not drawn),inactive
